Compounds with a hit are over-represented: about 6.9% of the library has one in this group of screens.
MCF10A rereplic = A quantitative high throughput screen for small molecules that induce DNA re-replication in MCF 10a normal breast cells | Potency, µM (highest dose often 46.1 µM), usual class: activators | MCF 10A DNA re-replication, Hoechst nuclear intensity, 48 h | hit rate 2.9% among 350,000; further: nearly all actives have a fitted effect of over 50% in size
Giardia killer = Small Molecules that selectively kill Giardia lamblia: qHTS. AID 540267, 2011. activity change, % at 7.66 µM, hits read low. hit rate 0.15% among 340,000. Giardia lamblia trophozoite viability; in the data active means activity change below about -80%; inconclusive means between about -30% and that limit;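 further: parasites exposed to compound for two days anaerobically before the ATP read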
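Compounds were tested on trophozoites seeded at 100 cells/well and held 48 hrs at 37 deg C anaerobically. An ATP-based luminescent kit measured the remaining live cells.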
KB-V1 MDR tox = qHTS assay for MDR1-selective chemotherapeutics: Primary screen using the drug-selected MDR subline cells KB-V1 | KB-V1 MDR cells viability, CellTiter-Glo, 72 h | Potency, µM (series often up to 46.1 µM), hits mostly cytotoxic | hit rate 3.4% among 400,000; further: nearly all actives have a fitted effect of over 60% in size
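Readout: CellTiter-Glo luminescence, 10 min after addition. Cells: KB-V1 MDR subline, 72 h at 37 degrees C with compound. Analysis: corrected, normalized data fitted to concentration-effect curves.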
SW480 rerep = A quantitative high throughput screen for small molecules that induce DNA re-replication in SW480 colon adenocarcinoma cells; SW480 DNA re-replication, Hoechst DNA content imaging, 48 h; Potency, µM (titrated, usually from 46.1 µM), usual class: activators; hit rate 1.8% among 340,000; further: nearly all actives have a fitted effect of over 55% in size
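Per well, 250 cells were exposed to pinned compound for 48 hr. Nuclear DNA was visualised with Hoechst (40 min, 37 C) and total object intensity recorded by fluorescence scanning.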
S-ASM inh = Inhibitors of Secretory Acid Sphingomyelinase (S-ASM): qHTS | Potency, µM (series often up to 57.5 µM), actives largely listed as inhibitors | placental ASM, HMU-PC fluorogenic substrate, 60 min | hit rate 0.006% among 340,000 | Sphingomyelin phosphodiesterase (Homo sapiens), P17405
Target sequence (P17405 47-631 limits assumed): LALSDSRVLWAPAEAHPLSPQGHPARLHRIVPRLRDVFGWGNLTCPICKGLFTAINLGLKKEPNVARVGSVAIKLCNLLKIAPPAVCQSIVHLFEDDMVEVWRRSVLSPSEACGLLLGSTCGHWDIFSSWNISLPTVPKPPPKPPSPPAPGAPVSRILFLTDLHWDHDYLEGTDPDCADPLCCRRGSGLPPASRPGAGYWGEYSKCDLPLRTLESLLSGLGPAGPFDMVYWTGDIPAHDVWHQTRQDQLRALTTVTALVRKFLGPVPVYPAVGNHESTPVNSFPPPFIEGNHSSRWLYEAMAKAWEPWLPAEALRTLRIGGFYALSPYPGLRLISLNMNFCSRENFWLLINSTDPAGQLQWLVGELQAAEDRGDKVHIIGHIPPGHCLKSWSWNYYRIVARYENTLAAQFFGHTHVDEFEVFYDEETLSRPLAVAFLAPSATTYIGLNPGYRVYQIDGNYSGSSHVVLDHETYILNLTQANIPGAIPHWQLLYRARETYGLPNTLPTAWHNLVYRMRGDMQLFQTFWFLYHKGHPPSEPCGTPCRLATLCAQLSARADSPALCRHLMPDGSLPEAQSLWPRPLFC
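Fluorogenic HMU-PC substrate (9 uM final) is turned over by placental ASM in 60 min at 37 C after a 10 min compound preincubation. Reaction ended by alkaline stop (pH 10), with fluorescence read at 386/447 nm.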
KB-3-1 cytotox = qHTS assay for MDR1-selective chemotherapeutics: Primary screen using the parental adenocarcinoma cell KB-3-1. KB-3-1 viability, CellTiter-Glo ATP luminescence, 72 h. Potency, µM (doses to about 46.1 µM), most hits filed as cytotoxic. AID 1347075, 2019. hit rate 1.4% among 400,000; further: nearly all actives have a fitted effect of over 60% in size
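Parental KB-3-1 viability, qHTS format: 72 h compound exposure, 37 °C; CellTiter-Glo; media-only wells and DMSO plates as controls; concentration-effect fits on corrected data.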
Hits are given with their value; n = inactive; u = inconclusive; x = not tested or not shown. Unless noted, the call rests on the fitted dose curve; in most records, active means well fitted curve in the direction sought with a large enough effect; inconclusive means small, poorly fitted or top-dose-only effect, or another doubt; inactive means no such curve, though single readings can be large; an effect the other way counts as inactive or inconclusive.

SMILES	MCF10A rereplic	Giardia killer	KB-V1 MDR tox	SW480 rerep	S-ASM inh	KB-3-1 cytotox
Cc1cc(C)cc(NC(=O)CSc2nncn3c2cc2occc23)c1	x	x	n	x	x	n
COc1ccccc1-n1cnc2cc(NCc3ccccc3O)ccc21	u	n	u	u	n	u
Cc1cccc(NC(=O)c2cc(NC(=O)C3CCCCC3C(=O)O)ccc2N2CCCCC2)c1 (configuration not stated)	15µM	n	n	n	u	n
COc1ccc(O)c(C(=O)/C=C/c2cc3ccccc3o2)c1	2.6µM	n	n	u	n	n
N#CCN(C(=O)COC(=O)CCCNC(=O)c1ccc(Cl)cc1)c1ccccc1	n	n	21µM	n	n	n
CCn1c(/C=C/c2ccccc2Cl)nc2ccccc2c1=O	16µM	n	n	u	n	n
CC(OC(=O)c1ccc2ncsc2c1)C(=O)N(C)C1CCCCC1 (configuration not stated)	n	n	n	n	n	n
C=CCN(c1ccccc1C(=O)NCC(=O)O)S(=O)(=O)c1ccccc1C	n	n	n	n	n	n
CCCCN(CC)S(=O)(=O)N1CCC(C(=O)NCc2ccc(F)cc2)CC1	n	n	16.4µM	n	n	n
Cc1ccc(C)c(OCC(=O)Nc2ccc3c(c2)OCO3)c1C	n	n	u	u	n	8.2µM
O=C(CSc1nc2c([nH]c3ccccc32)c(=O)n1-c1ccc(Cl)cc1)N1CCCCCC1	x	x	n	x	x	n
O=C(/C=C/c1c(F)cccc1Cl)c1ccc(O)cc1	3.3µM	n	n	u	n	u
COC(=O)c1cc(Nc2cc(C)c3c(O)cccc3n2)cc(C(=O)OC)c1	n	n	n	u	n	n
COc1ccc(NC(=O)Cn2c(=O)n(-c3ccc(C)c(C)c3)c(=O)c3c(C)c(C)sc32)cc1	x	x	n	x	x	n
O=C(CN1CCN(S(=O)(=O)c2ccccc2)CC1)Nc1ccccc1C(=O)c1ccccc1	n	n	3.7µM	n	n	u
CCCNC(=O)CN1C(=O)CSc2ccc(S(=O)(=O)N3CCC(C)CC3)cc21	x	x	n	x	x	n
O=C(CN(c1ccc(Cl)cc1)S(=O)(=O)c1ccc(Cl)c([N+](=O)[O-])c1)NCCc1ccc(F)cc1	3.7µM	n	n	n	n	n
Clc1ncc(CN2CCN(c3ccccc3)CC2)s1	n	n	n	n	n	n
COc1ccc(CN2[C@@H](CC(C)=O)c3ccc(/C=C/C(C)=O)cc3S2(=O)=O)cc1	u	n	u	u	n	u
O=C(CN(Cc1cccs1)S(=O)(=O)c1ccc(S(=O)(=O)NC2CCCCC2)cc1)Nc1ccccc1	u	n	13µM	n	n	u
CCc1ccc(S(=O)(=O)c2cn(Cc3ccccc3F)c3cc(OC)c(OC)cc3c2=O)cc1	x	x	n	x	x	n
OCC(O)C[n+]1cccc(Br)c1 (configuration not stated)	x	x	n	x	x	u
Cc1ccc(-c2nc3cnccn3c2Nc2ccccc2)o1	23µM	n	u	u	n	n
O=[N+]([O-])c1cccc(CP(=O)(c2ccccc2)c2ccccc2)c1	n	n	21µM	n	n	n
COc1ccccc1CNC(=O)Cc1csc(NC(=O)Nc2ccccc2OC)n1	u	n	u	n	n	n
SMILES	MCF10A rereplic	Giardia killer	KB-V1 MDR tox	SW480 rerep	S-ASM inh	KB-3-1 cytotox
CCCCC1S/C(=N/N=C/c2ccc(OC)cc2)N(Cc2ccc(OC)cc2)C1=O (configuration not stated)	n	n	8.2µM	u	n	n
O=C(Cc1ccc(Cl)cc1)Nc1ccc(-c2cc3ccccc3oc2=O)c(Cl)c1	2.3µM	n	2.3µM	7.3µM	n	1.3µM
O=C(Nc1ccc(Cl)cc1Cl)[C@@H]1CC=C[C@@H]2CCN(C3CCCCC3)C(=O)[C@@H]21	x	x	n	x	x	n
Cc1ccc(S(=O)(=O)Nc2nc3ccc(N)cc3s2)cc1	n	n	n	n	n	n
O=C(CCCn1c(=O)c2ccccc2n(CC(=O)N2CCN(c3ccccc3)CC2)c1=O)NCc1ccco1	n	n	n	n	n	n
O=C(CCl)Nc1cccc(S(=O)(=O)N2CCCCCC2)c1	u	n	23µM	13µM	n	16µM

Screens: PubChem BioAssay, National Center for Advancing Translational Sciences (NCATS)
